Data from PubChem BioAssay (Tox21).
Records with an inconclusive call do not appear. A call without a number means that no potency is given here. Activity calls are given as the source filed them. The call rests on the fitted dose curve; in most records, active means well fitted activation curve with a large enough effect; inconclusive means small, poorly fitted or top-dose-only effect; inactive means flat fitted curve, though single readings scatter.

Test: qHTS assay to identify small molecule phospholipidosis (PLD) inducers (AID 1259344)
Settings: HepG2 phospholipidosis, LipidTOX Red imaging, 24 h; series mostly up to 38.3 µM
Procedure, shortened: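 Read-out is LipidTOX Red fluorescence (ex 595/em 615) imaged in HepG2 cells after 24 h compound exposure at 37 C, with Hoechst nuclear counterstain (ex 352/em 461) allowing per-cell normalisation.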

Row | SMILES | Potency
1 | O=C1[O][Bi][O]c2ccccc21 | inactive
2 | CCC(NC(C)C)C(O)c1ccc(O)c(O)c1 (stereo not given) | inactive
3 | NC(=O)[C@@H]1C[C@]2(NC(=O)NC2=O)c2cc(F)ccc2O1 | inactive
4 | C/C=C/C1=C(C(=O)O)N2C(=O)[C@@H](NC(=O)[C@H](N)c3ccc(O)cc3)[C@H]2SC1 | inactive
5 | Cc1cccc(C)c1NC(=O)C1CCCCN1C (stereo not given) | inactive
6 | CN(C)CCc1c[nH]c2ccc(Cn3cncn3)cc12 | inactive
7 | O=C(O)COc1ccccc1/C=N/NC(=O)c1ccncc1 | inactive
8 | CCc1ncnc2cc(OC)c(OC)cc12 | inactive
9 | N#Cc1c(N(CC(=O)O)CC(=O)O)sc(C(=O)O)c1CC(=O)O | inactive
10 | CCCCCCCCCCCCCCCC[n+]1ccccc1 | inactive
11 | O=P(O)(O)CP(=O)(O)O | inactive
12 | COc1ccc(/C=C/C(=O)O)cc1 | inactive
13 | C=CC[N@@+]12CC[C@@]34c5ccccc5N5/C=C6/[C@H]7C[C@H]8[C@@]9(CC[N@@+]8(CC=C)C/C7=C/CO)c7ccccc7N(/C=C(/[C@@H](C[C@@H]31)/C(=C\CO)C2)[C@H]54)[C@@H]69 | inactive
14 | COc1cc2c(cc1O)CCN[C@]21CS[C@@H]2c3c(OC(C)=O)c(C)c4c(c3[C@H](COC1=O)N1[C@@H]2[C@H]2c3c(cc(C)c(OC)c3O)C[C@@H]([C@@H]1O)N2C)OCO4 | inactive
15 | C=C(Nc1ccc(OCC)cc1)Nc1ccc(OCC)cc1 | inactive
16 | CC(C)(S)C(=O)N[C@@H](CS)C(=O)O | inactive
17 | CSCC[C@H](NC(=O)[C@H](Cc1ccc(OS(=O)(=O)O)cc1)NC(=O)[C@@H](N)CC(=O)O)C(=O)NCC(=O)N[C@@H](Cc1c[nH]c2ccccc12)C(=O)N[C@@H](CCSC)C(=O)N[C@@H](CC(=O)O)C(=O)N[C@@H](Cc1ccccc1)C(N)=O | inactive
18 | CC(C)CCC[C@@H](C)[C@H]1CC[C@H]2[C@@H]3CC[C@@H]4C[C@H](O)CC[C@]4(C)[C@H]3CC[C@]12C | inactive
19 | O=C1CCC(c2ccccc2)(C2CCN(Cc3ccccc3)CC2)C(=O)N1 (stereo not given) | inactive
20 | CC1(C)S[C@@H]2[C@H](NC(=O)[C@H](N)c3ccc(O)cc3)C(=O)N2[C@H]1C(=O)O | inactive

Row | SMILES | Potency
21 | CC12CCC(C1)C(C)(C)C2=O (stereo not given) | inactive
22 | CC(C)=CCC/C(C)=C/CC/C(C)=C/CC/C(C)=C/CC1=C(C)C(=O)c2ccccc2C1=O | inactive
23 | NC(=O)C1c2ccccc2CCc2ccccc21 | inactive
24 | CC1(C)C[C@@H]1C(=O)N/C(=C\CCCCSC[C@H](N)C(=O)O)C(=O)O | inactive
25 | O=C(O)c1cc(O)c2c(c1)[C@H]([C@H]1c3cc(C(=O)O)cc(O)c3C(=O)c3c(O[C@@H]4O[C@H](CO)[C@@H](O)[C@H](O)[C@H]4O)cccc31)c1cccc(O[C@@H]3O[C@H](CO)[C@@H](O)[C@H](O)[C@H]3O)c1C2=O | inactive
26 | Cc1cc(CC(C)CC(C)(C)C)n(O)c(=O)c1 (stereo not given) (tested in a mixture with another compound) | inactive
27 | C/C(=C(/CCO)SSCC1CCCO1)N(C=O)Cc1cnc(C)nc1N (stereo not given) | inactive
28 | CC[C@H]1OC(=O)C[C@@H](O)[C@H](C)[C@@H](O[C@@H]2O[C@H](C)[C@@H](O[C@H]3C[C@@](C)(O)[C@@H](O)[C@H](C)O3)[C@H](N(C)C)[C@H]2O)[C@@H](CC=O)C[C@@H](C)C(=O)/C=C/C(C)=C/[C@@H]1CO[C@@H]1O[C@H](C)[C@@H](O)[C@@H](OC)[C@H]1OC | inactive
29 | C[N+](C)(C)CCOP(=O)(O)OP(=O)([O-])OC[C@H]1O[C@@H](n2ccc(N)nc2=O)[C@H](O)[C@@H]1O | inactive
30 | N[C@@H](Cc1ccc(O)c(O)c1)C(=O)O | inactive
31 | O=C(Cn1cnnn1)N[C@@H]1C(=O)N2C(C(=O)O)=C(CSc3nncs3)CS[C@H]12 | inactive
32 | CCC[C@@H]1C[C@@H](C(=O)N[C@@H]([C@H]2O[C@H](SC)[C@H](OP(=O)(O)O)[C@@H](O)[C@H]2O)[C@H](C)Cl)N(C)C1 | inactive
33 | C[C@@H]1O[C@@H](OC[C@H]2O[C@@H](Oc3c(-c4ccc(OCCO)c(OCCO)c4)oc4cc(OCCO)cc(O)c4c3=O)[C@H](O)[C@@H](O)[C@@H]2O)[C@H](O)[C@H](O)[C@H]1O | inactive
34 | O=C(O)c1cc(=O)c2c3nc4ccccc4oc-3cc(=O)c2[nH]1 | inactive
35 | CC1CCCC(C)N1NC(=O)c1ccc(Cl)c(S(N)(=O)=O)c1 (stereo not given) | inactive
36 | CCCCCCCCCCCCCCCC(=O)OC[C@H](COP(=O)([O-])OCC[N+](C)(C)C)OC(=O)CCCCCCCCCCCCCCC | inactive
37 | O=C(O)/C=C/C(=O)Nc1ccc(S(=O)(=O)Nc2nccs2)cc1 | inactive
38 | Cc1ncc(C[n+]2csc(CCOP(=O)(O)O)c2C)c(N)n1 | inactive
39 | CC1(C)S[C@@H]2[C@H](NC(=O)[C@@H](NC(=O)N3CCNC3=O)c3ccccc3)C(=O)N2[C@H]1C(=O)O | inactive
40 | CN=C(N)NCCC[C@H](N)C(=O)O | inactive
